The supplement of paper PMC12636033
± gives the standard deviation of the averaged measurements. Over roughly 33,000 sequences, “E-score (rank enrichment, -0.5 to 0.5)” has its median near -0.0075; the highest 2% begin near 0.23. Many of the other results were omitted from the sample, so the highest values are more common in it than they were.

Tested on: WT Max(13-93) synthetic (M65Nle)
Assay: PBM 8-mer E-score (E-score (rank enrichment, -0.5 to 0.5)); higher = stronger preferential binding
Method: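 Protein binding microarray (universal PBM chip covering all 10-mers in fixed probe flanks) with chemically synthesized human Max(13-93) bHLH-LZ analogs (not full-length Max) bearing noncanonical residues (hArg, Tha, Aib, Nle at 65) and aromatic Cys staples. Read-out per 8-mer (and its reverse complement): E-score (rank-based enrichment, -0.5 to 0.5) and Z-score of median probe intensity.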

Sequence | PBM 8-mer E-score
AAAAATAG | 0.102 ± 0.059
AGCTTCAA | 0.106 ± 0.021
GGTGTATA | 0.108 ± 0.039
ATACGCAG | -0.0132 ± 0.082
ACGTAACT | -0.0612 ± 0.056
AGATGTGA | 0.16 ± 0.038
ATAAAAAA | 0.19 ± 0.044
GCACGTGA | 0.4391 ± 0.0016
AATAAAAC | 0.296 ± 0.056
ACGCTACT | -0.103 ± 0.057
ACAAATGA | 0.104 ± 0.068
ACGTTATC | 0.133 ± 0.013
ATATCGGG | 0.19 ± 0.03
ATTTCTAC | 0.247 ± 0.043
CCACGCGG | 0.433 ± 0.024
AACATGGT | 0.052 ± 0.061
CAAAAAAA | 0.248 ± 0.0035
CGTTCAGC | -0.266 ± 0.082
GATAACCA | 0.24 ± 0.037
GAAACAAC | 0.034 ± 0.041
CACGCGGG | 0.224 ± 0.044
ATAATTTC | 0.0565 ± 0.03
GTTTCCTA | 0.257 ± 0.11
CAAGATAA | 0.256 ± 0.014
AACCCCCT | -0.12 ± 0.022

Sequence | PBM 8-mer E-score
ACGCCAAC | -0.125 ± 0.04
CCGTGGGA | -0.15 ± 0.023
AAAATTCG | 0.181 ± 0.015
CAAACACG | 0.285 ± 0.064
AATGAATC | -0.141 ± 0.014
GGCTATAA | -0.0145 ± 0.049
ACCATGTC | 0.0659 ± 0.016
AGTTTGTA | 0.074 ± 0.022
CACGTGAG | 0.404 ± 0.019
AGCATGCA | 0.335 ± 0.016
CATGTTGC | 0.12965 ± 2.8e-05
AAGGAGCC | -0.118 ± 0.072
CAGATTGG | -0.114 ± 0.072
ACGTGCGA | 0.229 ± 0.046
CACACGAA | 0.272 ± 0.054
AAACGTTC | 0.138 ± 0.043
ACCGGCAC | 0.0185 ± 0.12
GTCGGAGA | -0.0989 ± 0.0099
ATGGTCTA | -0.0528 ± 0.067
CCAACGTC | -0.0188 ± 0.032
TGCCGGAA | -0.154 ± 0.028
CGTAAAAA | 0.107 ± 0.012
ACATATAC | -0.00226 ± 0.03
TCCATTAA | 0.0431 ± 0.0063
AGCACGCA | -5e-06 ± 0.0011

Sequence | PBM 8-mer E-score
GAATATAA | 0.179 ± 0.022
GGCGGGAA | 0.0202 ± 0.047
GGACGTGA | -0.0819 ± 0.01
ATGCAGGG | 0.0122 ± 0.03
CAATGGTA | 0.15 ± 0.041
ATCACATC | 0.065 ± 0.073
CCGCCCCG | 0.236 ± 0.075
GTCAAGAA | 0.12 ± 0.082
CCATTACA | 0.165 ± 0.0069
GGGGACAA | -0.00341 ± 0.1
CGACCGTA | -0.107 ± 0.19
TGTAGAAA | 0.284 ± 0.026
GTGTGTTA | 0.242 ± 0.099
TTATTAAA | 0.131 ± 0.26
CACGTGGA | 0.4856 ± 0.0019
AGGTGGGA | 0.0263 ± 0.046
ACATGTTG | 0.239 ± 0.012
GGCTGCCC | -0.212 ± 0.043
CCGTGGCC | -0.112 ± 0.013
CCAAACAG | -0.0488 ± 0.037
TGACCCAA | 0.106 ± 0.036
AGAATAAA | 0.262 ± 0.034
ATAACAAC | 0.265 ± 0.079
ACCACGTC | 0.0378 ± 0.15
CTACGGGA | 0.0112 ± 0.028

Sequence | PBM 8-mer E-score
GCATCAAA | 0.0826 ± 0.0033
AAAATATC | 0.098 ± 0.12
AATGCAAC | 0.172 ± 0.014
ACGTGCGG | 0.254 ± 0.056
CAACTGCA | -9e-05 ± 0.065
AAAACCTT | 0.0888 ± 0.07
CATGGTCG | 0.219 ± 0.039
AAAAACCA | 0.238 ± 0.057
AATTAGTC | -0.027 ± 0.071
CGCATGCC | 0.141 ± 0.068
CGCTTCCG | -0.206 ± 0.041
GTATTACA | 0.245 ± 0.00083
ACGCGTGG | 0.212 ± 0.03
AAATATTA | 0.219 ± 0.04
ATTAAACC | 0.0834 ± 0.057
ACACATAT | 0.202 ± 0.041
ATCATATC | 0.134 ± 0.044
CAAGTGGG | 0.0824 ± 0.037
AAGCTCTG | -0.144 ± 0.028
CTATAAAC | -0.0175 ± 0.061
GATGTTGA | 0.0902 ± 0.11
ACAAATGT | 0.277 ± 0.073
CTCCAAAG | -0.102 ± 0.047
CAAACGGC | -0.279 ± 0.026
CAGTAACG | -0.0368 ± 0.021

Sequence | PBM 8-mer E-score
CCAACCCC | -0.0495 ± 0.05
CCGCGTAA | -0.0539 ± 0.056
GCAGTGAA | 0.0345 ± 0.11
GAACCAGC | -0.132 ± 0.07
GGAGTTCA | 0.024 ± 0.016
CCATCACC | 0.144 ± 0.01
AAAATCCA | 0.26 ± 0.06
ATGCATTC | 0.197 ± 0.016
CGTAACAA | 0.136 ± 0.087
AAAAATAA | 0.0936 ± 0.097
CGTGGCCA | 0.131 ± 0.084
AAATAACG | 0.26 ± 0.0036
CGGGAAAC | -0.106 ± 0.079
ACGTGCTC | 0.298 ± 0.013
CACGGTGC | 0.0526 ± 0.033
CGTGTATA | 0.266 ± 0.0089
CATCAAAA | 0.0623 ± 0.033
CTTTGCCA | -0.107 ± 0.097
CGTTATAA | 0.0918 ± 0.12
CGACATGC | 0.18 ± 0.013
GAACATAA | 0.16 ± 0.059
AGAATCGG | -0.25 ± 0.048
ACAGGTTA | 0.0367 ± 0.075
TGTATTAA | 0.173 ± 0.026
CAGGCCCC | -0.0835 ± 0.04

Sequence | PBM 8-mer E-score
CAAGAATA | 0.13 ± 0.035
ATCATTTG | 0.0683 ± 0.013
AGCGCCTC | -0.185 ± 0.038
GTCATAAA | 0.282 ± 0.021
CACGCATG | 0.184 ± 0.066
AGAATAAG | -0.0395 ± 0.13
ATTTCAAG | 0.112 ± 0.2
AAAACATT | 0.147 ± 0.033
CAAACAGG | 0.0276 ± 0.019
AATGCATA | 0.206 ± 0.12
ACCGCGTG | 0.365 ± 0.056
ACAAGCAC | 0.0152 ± 0.013
GAATTATA | 0.128 ± 0.074
CCTGTCGA | 0.00438 ± 0.055
CACGCTCG | 0.266 ± 0.035
CTACACTC | -0.0808 ± 0.031
CCATGTTA | 0.103 ± 0.095
CTCGTTCC | -0.0941 ± 0.0052
CATGTGAC | 0.3772 ± 0.0032
ACATGAAT | 0.245 ± 0.071
ATTTTCGG | 0.129 ± 0.056
AGGGTGCC | -0.11 ± 0.043
CCACATGA | 0.24 ± 0.057
CACACATA | 0.0464 ± 0.029
ACCATGCC | 0.00171 ± 0.051

Sequence | PBM 8-mer E-score
CCATGTGA | 0.308 ± 0.0086
TCGAGACA | -0.125 ± 0.06
AACAGTGG | -0.0694 ± 0.089
AGCACGTA | -0.0146 ± 0.12
TCATCACA | 0.116 ± 0.011
TAATTATA | 0.264 ± 0.11
ATATGATG | 0.19 ± 0.03
AATGCATC | 0.163 ± 0.044
AGTAAAAA | 0.207 ± 0.023
CAATATGA | 0.183 ± 0.027
CTGTTAAC | -0.00712 ± 0.14
CACGTGCC | 0.472 ± 0.0067
AGTAGCGA | -0.0978 ± 0.08
TAAGGAGA | 0.0617 ± 0.054
GGCCTTTA | 0.0556 ± 0.0086
GGAGGGTA | 0.0987 ± 0.018
CAACTCGG | -0.13 ± 0.11
CCCGCTAC | 0.047 ± 0.0079
GCACATAC | 0.0278 ± 0.096
ATGGTAAT | 0.24 ± 0.019
ATATGTGG | 0.292 ± 0.015
GTTTCCGA | 0.0231 ± 0.1
CGTGCCCA | -0.00988 ± 0.079
